Measurements taken from the supplement of paper PMC10127200.
Counter-ions that a name gives are not always drawn.

Each molecule was assayed on HEPG2 (assay: Euclidean distance of Cell Painting phenotypic profile (signed KS, 77 features) to DMSO centroid (dimensionless distance); 5 or 10 uM (library dependent); higher = stronger phenotypic change vs DMSO (phenoactivity)). Settings: 48 h.
Outline: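 Five cancer lines and a healthy fibroblast line received library compounds at 10 or 5 uM (library-dependent, 0.1% DMSO final) for 48 h. Stained cells were imaged confocally at 20X (9 fields/well). Harmony extracted 77 features, each scored as a signed Kolmogorov-Smirnov statistic against same-plate vehicle wells. Profiles were plate-position corrected, correlation-weighted and replicate-averaged at the top dose. Phenoactivity is the Euclidean distance from each profile to the median vehicle profile.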

**Q.** With `O=C1c2cccc(O)c2C(=O)c2c(O)cccc21` [Danthron] as the molecule, how does the Euclidean distance read?
**A.** Its Euclidean distance is 0.868.

**Q.** With `Cc1c(-c2cnccn2)ssc1=S` [Oltipraz] as the molecule, how does the Euclidean distance read?
**A.** Its Euclidean distance is 1.11.

**Q.** How did the Euclidean distance turn out when `CO[C@H]1/C=C/O[C@@]2(C)Oc3c(C)c(O)c4c(O)c(c(/C=N/N5CCN(C)CC5)c(O)c4c3C2=O)NC(=O)/C(C)=C\C=C\[C@H](C)[C@H](O)[C@@H](C)[C@@H](O)[C@@H](C)[C@H](OC(C)=O)[C@@H]1C` [Rifampin] was run?
**A.** The Euclidean distance was 2.28.

**Q.** For `C/C(=N\NC(=S)N1CCC1)c1ccccn1`, which Euclidean distance is on record?
**A.** Its Euclidean distance is 4.41.

**Q.** Which Euclidean distance does the source give for `Cc1nnc(SCC2=C(C(=O)O)N3C(=O)[C@@H](NC(=O)Cn4cc(Cl)c(=O)c(Cl)c4)[C@H]3SC2)s1` [Cefazedone] here?
**A.** The Euclidean distance was 0.733.

**Q.** `CC(=O)OCC[N+](C)(C)C` [Acetylcholine iodide] was tested. Which Euclidean distance did it give?
**A.** Its Euclidean distance is 0.594.

**Q.** `CCCC(=O)Nc1cccc(NC(=O)c2ccccc2Br)c1` was tested. Which Euclidean distance did it give?
**A.** The Euclidean distance was 1.27.

**Q.** Which Euclidean distance does the source give for `Nc1ncn([C@@H]2O[C@H](CO)[C@@H](O)[C@H]2O)c(=O)n1` [Azacitidine] here?
**A.** The Euclidean distance was 1.69.

**Q.** Which Euclidean distance does the source give for `O=C(/C=C/C#Cc1cccc(NS(=O)(=O)c2ccccc2)c1)NO` [Oxamflatin] here?
**A.** The Euclidean distance was 2.79.

**Q.** How did the Euclidean distance turn out when `CNCCc1ccccn1` [Betahistine mesylate] was run?
**A.** Its Euclidean distance is 0.422.

**Q.** How did the Euclidean distance turn out when `COc1ccc2cc([C@H](C)C(=O)O)ccc2c1` [Naproxen] was run?
**A.** The Euclidean distance was 1.13.

**Q.** With `OCC(O)CN1CCN(c2ccccc2)CC1` (centres undefined) [Dropropizine] as the molecule, how does the Euclidean distance read?
**A.** The Euclidean distance was 0.735.

**Q.** Which Euclidean distance does the source give for `C=CC(=O)Nc1cccc(Nc2nc(Nc3ccc(N4CCN(C(C)=O)CC4)cc3OC)ncc2C(F)(F)F)c1` here?
**A.** The Euclidean distance was 0.62.

**Q.** For `C/C(=C\c1ccc(C(=O)O)cc1)c1ccc2c(c1)C(C)(C)CCC2(C)C` [TTNPB (Arotinoid Acid)], which Euclidean distance is on record?
**A.** Its Euclidean distance is 1.61.

**Q.** Which Euclidean distance does the source give for `COc1cc2nc(N3CCN(C(=O)C4CCCO4)CC3)nc(N)c2cc1OC` (centres undefined) [Terazosin HCl] here?
**A.** Its Euclidean distance is 1.33.

**Q.** Which Euclidean distance does the source give for `C=C1/C(=C\C=C2/CCC[C@]3(C)[C@@H]([C@H](C)CCCC(C)C)CC[C@@H]23)C[C@@H](O)C[C@@H]1O` [Alfacalcidol] here?
**A.** Its Euclidean distance is 0.811.

**Q.** For `COc1ncc(-c2ccc3nccc(-c4ccnnc4)c3c2)cc1NS(=O)(=O)c1ccc(F)cc1F`, which Euclidean distance is on record?
**A.** Its Euclidean distance is 2.53.

**Q.** How did the Euclidean distance turn out when `CNC(=O)CN(CCN(CCN(CC(=O)[O-])CC(=O)NC)CC(=O)[O-])CC(=O)[O-].O.[Gd+3]` [Gadodiamide Hydrate] was run?
**A.** Its Euclidean distance is 0.469.

**Q.** `CC(C)Cc1ccc(C(C)C(=O)O)cc1` (centres undefined) [Ibuprofen] was tested. Which Euclidean distance did it give?
**A.** The Euclidean distance was 0.86.

**Q.** `O=C1[C@H]2CCCC[C@H]2C(=O)N1CCCCN1CCN(c2nsc3ccccc23)CC1` [Perospirone hydrochloride] was tested. Which Euclidean distance did it give?
**A.** Its Euclidean distance is 1.05.

**Q.** With `CC(=O)Oc1cc(C(C)C)c(OCCN(C)C)cc1C` [Moxisylyte hydrochloride] as the molecule, how does the Euclidean distance read?
**A.** Its Euclidean distance is 0.369.

**Q.** With `OCc1cc([C@@H](O)CNCCCCCCOCCOCc2c(Cl)cccc2Cl)ccc1O` [Vilanterol Trifenate] as the molecule, how does the Euclidean distance read?
**A.** The Euclidean distance was 0.721.

**Q.** How did the Euclidean distance turn out when `CC[C@H]1OC(=O)[C@H](C)[C@@H](O[C@H]2C[C@@](C)(OC)[C@@H](O)[C@H](C)O2)[C@H](C)[C@@H](O[C@@H]2O[C@H](C)C[C@H](N(C)C)[C@H]2O)[C@](C)(O)C[C@@H](C)CN(C)[C@H](C)[C@@H](O)[C@]1(C)O` [Azithromycin] was run?
**A.** Its Euclidean distance is 2.1.

**Q.** `CN(C)C1CCN(C(=O)c2ccc(NC(=O)Nc3ccc(-c4nc(N5CCOCC5)nc(N5CCOCC5)n4)cc3)cc2)CC1` was tested. Which Euclidean distance did it give?
**A.** The Euclidean distance was 2.04.

**Q.** How did the Euclidean distance turn out when `O=C(O)C1(C(=O)O)CCC1.[NH2-].[NH2-].[Pt+2]` [Carboplatin] was run?
**A.** Its Euclidean distance is 2.58.

**Q.** How did the Euclidean distance turn out when `O=C(N/N=C/c1ccc(O)c(O)c1)c1cc2ccccc2cc1O` [Dynasore] was run?
**A.** Its Euclidean distance is 1.13.

**Q.** `C[C@@H](NC(=O)c1ncnc(N)c1Cl)c1ncc(C(=O)Nc2cc(C(F)(F)F)c(Cl)cn2)s1` was tested. Which Euclidean distance did it give?
**A.** Its Euclidean distance is 0.931.

**Q.** With `CCCC(CCC)C(=O)O` [Valproic acid sodium salt (Sodium valproate)] as the molecule, how does the Euclidean distance read?
**A.** Its Euclidean distance is 0.677.

**Q.** Which Euclidean distance does the source give for `Clc1ccc(C(Cn2ccnc2)OCc2csc3c(Cl)cccc23)c(Cl)c1` (centres undefined) [Sertaconazole nitrate] here?
**A.** Its Euclidean distance is 0.627.

**Q.** Which Euclidean distance does the source give for `Cc1cc(Nc2ccc(NC(=O)c3ccc(Nc4ccnc5ccccc45)cc3)cc2)nc(N)n1` here?
**A.** The Euclidean distance was 0.532.

**Q.** `C=C1/C(=C\C=C2/CCC[C@]3(C)[C@@H]([C@H](C)/C=C/[C@@H](O)C4CC4)CC[C@@H]23)C[C@@H](O)C[C@@H]1O` [Calcipotriene] was tested. Which Euclidean distance did it give?
**A.** The Euclidean distance was 0.91.

**Q.** With `CONC(=O)c1ccccc1Nc1cc(Nc2cc(C)nn2C(C)C)ncc1Cl` as the molecule, how does the Euclidean distance read?
**A.** The Euclidean distance was 0.825.

**Q.** `O=C1OC2(c3ccc(O)cc3Oc3cc(O)ccc32)c2ccccc21` [Fluorescein] was tested. Which Euclidean distance did it give?
**A.** Its Euclidean distance is 1.12.

**Q.** How did the Euclidean distance turn out when `C[C@H]1[C@H](NC(=O)/C(=N\OC(C)(C)C(=O)O)c2csc(N)n2)C(=O)N1S(=O)(=O)O` [Aztreonam] was run?
**A.** The Euclidean distance was 0.888.
